Calls of active or inactive are those of the source.

Assay [1] is described as follows: E. coli DRC41 culture turbidity changes, primary screen, E. coli filamentation inducer project, strain DRC41, OD650, 48 h (AID 1152).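 Note: E. coli MC1000 strain DRC41 lacking acrAB efflux pump and sulA.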 The conditions noted are these: E. coli DRC41 (acrAB sulA), higher = more signal, called active from +8 up or from −8 down.
Assay [2] is described as follows: small-molecule binders of probe aLefty1, primary screen, biochemical, small-molecule microarray, 635/667 nm fluorescence (AID 1153).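 Note: score merges spot fluorescence with signal-to-noise ratio from the scanned slide images.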 The note with it: higher = more signal.
The nature of assay [3]: PSAC antagonists in infected red cells, primary screen, cell-based, P. falciparum Indochina, OD700, 1 h (AID 1154). The conditions noted are these: P. falciparum Indochina infected RBC osmotic lysis, higher = more signal, called active from +8 up or from −8 down.
Assay [4] in a line: PSAC antagonists in infected red cells, primary screen, cell-based, P. falciparum Indochina, OD700, 2 h (AID 1155).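 Note: lysis reports solute entry through the parasite surface anion channel PSAC; channel blockers reduce lysis of infected cells.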 The conditions noted are these: P. falciparum Indochina infected erythrocytes, osmotic lysis OD700; higher = more signal, called active from +8 up or from −8 down.
A short description of assay [5]: osmotic lysis modulators in infected erythrocytes, primary screen, PSAC antagonist project, cell-based, P. falciparum Indochina, OD700, 3 h (AID 1156). The note with it: higher = more signal, called active from +8 up or from −8 down.
The nature of assay [6]: PSAC antagonists in infected red cells, primary screen, cell-based, P. falciparum Indochina, OD700, 18 h (AID 1157). The note with it: P. falciparum Indochina infected erythrocytes, osmotic lysis OD700, 18 h; higher = more signal, called active from +8 up or from −8 down.
A short description of assay [7]: modulators of S6 phosphorylation in cells, primary screen, cell-based, A549, cytoblot, luminescence, serum-stimulated (AID 1158).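 Note: serum-stimulated A549 lung adenocarcinoma cells; signal is phosphorylated S6 detected by cytoblot immunostaining with HRP secondary.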 The note with it: A549 phospho-S6 cytoblot, 5 h, higher = more signal.
The target in assay [8] is NADPH oxidase 2 (Homo sapiens) (UniProt P04839). As to the kind of experiment: NOX2-dependent H2O2 signal modulators, primary screen, NOX inhibitor project, cell-based, HEK293-NOX2, PMA-stimulated, Amplex Red fluorescence (AID 1159). Note: test concentration not given here. The conditions noted are these: 45 min, higher = more signal, called active from +8 up or from −8 down.
NADPH oxidase 2 (Homo sapiens), sequence (P04839 whole entry, looked up): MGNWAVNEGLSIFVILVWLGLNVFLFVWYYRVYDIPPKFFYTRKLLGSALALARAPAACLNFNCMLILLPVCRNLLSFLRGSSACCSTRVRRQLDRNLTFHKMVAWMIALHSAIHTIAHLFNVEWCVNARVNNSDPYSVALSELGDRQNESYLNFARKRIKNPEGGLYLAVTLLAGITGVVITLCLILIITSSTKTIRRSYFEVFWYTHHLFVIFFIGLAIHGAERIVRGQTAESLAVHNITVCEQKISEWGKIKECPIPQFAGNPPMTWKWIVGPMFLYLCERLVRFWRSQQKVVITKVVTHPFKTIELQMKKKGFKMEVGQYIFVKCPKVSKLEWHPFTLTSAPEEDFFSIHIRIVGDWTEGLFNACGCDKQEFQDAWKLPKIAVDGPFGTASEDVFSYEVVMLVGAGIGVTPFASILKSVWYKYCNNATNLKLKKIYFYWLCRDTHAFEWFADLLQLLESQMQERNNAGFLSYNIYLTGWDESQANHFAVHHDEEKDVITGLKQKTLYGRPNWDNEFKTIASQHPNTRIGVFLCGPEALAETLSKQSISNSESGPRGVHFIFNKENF
Assay [9] has as its target NADPH oxidase 4 (Homo sapiens) (UniProt Q9NPH5). As to the kind of experiment: NOX4-dependent H2O2 signal modulators, primary screen, NOX inhibitor project, cell-based, HEK293-NOX4, tetracycline-induced, Amplex Red fluorescence (AID 1160). The note with it: 45 min, higher = more signal, called active from +8 up or from −8 down.
The target in assay [10] is NADPH oxidase 5 (Homo sapiens) (UniProt Q96PH1). As to the kind of experiment: NOX5-dependent H2O2 signal modulators, primary screen, NOX inhibitor project, cell-based, HEK293-NOX5, Amplex Red fluorescence (AID 1161). The note with it: HEK293-NOX5, ionomycin, 45 min, higher = more signal.
NADPH oxidase 5 (Homo sapiens), sequence (Q96PH1 whole entry, looked up): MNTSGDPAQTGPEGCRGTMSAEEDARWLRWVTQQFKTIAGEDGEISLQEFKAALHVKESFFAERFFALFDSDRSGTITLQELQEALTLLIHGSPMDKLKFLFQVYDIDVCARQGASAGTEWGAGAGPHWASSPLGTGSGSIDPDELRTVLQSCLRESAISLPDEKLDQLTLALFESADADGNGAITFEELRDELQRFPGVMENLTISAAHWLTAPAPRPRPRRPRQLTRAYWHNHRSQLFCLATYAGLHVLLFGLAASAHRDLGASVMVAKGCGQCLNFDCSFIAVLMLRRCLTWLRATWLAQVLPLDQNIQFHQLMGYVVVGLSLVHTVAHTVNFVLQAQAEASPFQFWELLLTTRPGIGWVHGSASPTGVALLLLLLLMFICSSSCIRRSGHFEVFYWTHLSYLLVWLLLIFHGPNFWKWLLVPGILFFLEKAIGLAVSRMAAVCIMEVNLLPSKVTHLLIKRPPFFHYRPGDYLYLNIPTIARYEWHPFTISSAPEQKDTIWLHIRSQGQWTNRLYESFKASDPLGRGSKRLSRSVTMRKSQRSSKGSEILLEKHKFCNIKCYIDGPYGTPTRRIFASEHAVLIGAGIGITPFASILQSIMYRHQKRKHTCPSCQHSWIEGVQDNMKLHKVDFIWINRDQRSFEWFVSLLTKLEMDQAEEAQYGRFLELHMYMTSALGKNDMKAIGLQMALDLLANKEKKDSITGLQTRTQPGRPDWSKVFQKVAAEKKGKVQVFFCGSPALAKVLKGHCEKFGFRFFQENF
Assay [11] is described as follows: A549 cell viability effects, profiling panel, calcein-AM fluorescence, 48 h, basal (AID 1162). Note: test concentration not given here. The conditions noted are these: higher = more signal.
Assay [12] in a line: adipocyte viability effects, profiling panel, cell-based, 3T3-L1 adipocytes, calcein-AM fluorescence, 48 h, basal (AID 1163). Note: test concentration not given here. The conditions noted are these: 3T3-L1 adipocytes viability, higher = more signal.
Assay [13] is described as follows: HepG2 cell viability effects, profiling panel, calcein-AM fluorescence, 48 h, basal (AID 1164). Note: test concentration not given here. The note with it: higher = more signal.
The nature of assay [14]: MM1S cell viability effects, profiling panel, calcein-AM fluorescence, 48 h, basal (AID 1165).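 Note: viability of MM1S multiple myeloma cells under basal unstimulated conditions; test concentration not given here.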 The note with it: higher = more signal.
Assay [15] can be described thus: basal RPMI8226 viability, no added stimulus, profiling panel, cell-based, calcein-AM fluorescence, 48 h, PK04 Diversity Set (AID 1166).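 Note: cells grown under basal conditions without added stimulus; test concentration not given here.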 The note with it: RPMI8226 myeloma viability, higher = more signal.
The nature of assay [16]: basal HepG2 mitochondrial membrane potential changes, profiling panel, cell-based, JC-1 fluorescence, 24 h, 100 nL compound (AID 1167). Note: test concentration not given here. The conditions noted are these: higher = more signal.
Assay [17] can be described thus: basal 3T3-L1 adipocyte mitochondrial potential changes, profiling panel, cell-based, JC-1 fluorescence, 3T3-L1 adipocytes, 24 h, 100 nL compound (AID 1168). Note: test concentration not given here. The note with it: JC-1 mitochondrial fluorescence, higher = more signal, called active from +8 up or from −8 down.
Assay [18] can be described thus: basal RPMI8226 mitochondrial membrane potential changes, profiling panel, cell-based, JC-1 fluorescence, 24 h, 100 nL compound (AID 1169). Note: test concentration not given here. The conditions noted are these: RPMI8226 myeloma, JC-1 mitochondrial potential fluorescence, higher = more signal.
The nature of assay [19]: basal MM1S mitochondrial membrane potential changes, profiling panel, cell-based, JC-1 fluorescence, 24 h, 100 nL compound (AID 1170). Note: test concentration not given here. The conditions noted are these: higher = more signal.
The nature of assay [20]: A549 lung cancer cell viability effects, profiling panel, resazurin fluorescence, 24 h, PK04 Diversity Set (AID 1171). Note: test concentration not given here. The conditions noted are these: higher = more signal, called active from +8 up or from −8 down.

NADPH oxidase 4 (Homo sapiens), sequence (Q9NPH5 whole entry, looked up): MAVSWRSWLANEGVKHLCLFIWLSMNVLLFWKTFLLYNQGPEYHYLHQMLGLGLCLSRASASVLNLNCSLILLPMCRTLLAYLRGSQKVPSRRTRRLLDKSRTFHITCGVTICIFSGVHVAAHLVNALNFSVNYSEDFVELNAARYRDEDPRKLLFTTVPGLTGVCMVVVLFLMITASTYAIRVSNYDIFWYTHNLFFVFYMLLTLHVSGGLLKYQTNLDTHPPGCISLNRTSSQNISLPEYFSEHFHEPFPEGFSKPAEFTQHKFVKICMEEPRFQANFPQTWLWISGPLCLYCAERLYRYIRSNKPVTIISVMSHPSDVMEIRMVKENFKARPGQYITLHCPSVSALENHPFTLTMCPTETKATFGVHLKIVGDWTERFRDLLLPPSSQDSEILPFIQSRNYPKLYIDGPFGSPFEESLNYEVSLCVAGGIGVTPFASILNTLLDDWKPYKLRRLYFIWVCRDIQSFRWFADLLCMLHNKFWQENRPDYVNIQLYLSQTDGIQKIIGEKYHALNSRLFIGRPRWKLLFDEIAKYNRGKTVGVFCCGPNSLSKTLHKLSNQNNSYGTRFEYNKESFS

As to `O=C(O)[C@@]1(Cc2ccccc2)N=C(c2ccc(OCCCO)cc2)O[C@H]1c1ccccc1`, the z-score in assay [1] is 0.922 (inactive); in assay [3], 3.67 (inactive); in assay [4], 0.132 (inactive); in assay [5] it was -0.466 (inactive); in assay [6] it was 0.445 (inactive); in assay [7], -0.134. Also, the z-score was 0.18 (inactive) in assay [8]; 0.864 (inactive) in assay [9]; 1.33 in assay [10]; 0.83 in assay [11]; -0.664 in assay [12]; -0.235 in [13]. Also, the z-score in assay [14] is 0.275; in [15] it was 0.237; in assay [16], 0.628; in assay [17], 1.29 (inactive); in assay [18], -0.182; in assay [19], -0.558. In assay [20], the z-score was 0.575 (inactive). The composite z-score in assay [2] was -0.251.
In the case of `CCOC(=O)C1=CCC(c2ccc([N+](=O)[O-])cc2)N(S(=O)(=O)c2ccc(C)cc2)C1` (stereo not given), the z-score was -0.65 (inactive) in assay [1]; 5.2 (inactive) in assay [3]; 1.91 (inactive) in [4]; -0.364 (inactive) in [5]; 0.781 (inactive) in [6]; -0.864 in assay [7]. The z-score in assay [8] is 1.07 (inactive); in assay [9], 0.135 (inactive); in [10], 0.739; in assay [11], -0.561; in assay [12], -1.29; in assay [13] it was 0.0862. In addition, the z-score was -0.0901 in [14]; -1.17 in [15]; 2.63 in assay [16]; -0.769 (inactive) in assay [17]; 0.877 in assay [18]; -2.12 in assay [19]. In assay [20], the z-score was 0.395 (inactive). This compound showed a composite z-score in assay [2] of 0.0839.
As to `COc1cc(C(O)C2C=CC3C(=O)N(c4ccccc4)C(=O)C3N2Nc2ccc(C#N)cc2)cc(OC)c1OC` (stereo not given), the z-score in [1] is -1.64 (inactive); in assay [3] it was 24 (active); in [4], 7.24 (inactive); in assay [5], 0.86 (inactive); in assay [6], 1.76 (inactive); in [7], -1.15. Besides, the z-score in [8] was -2.04 (inactive); in assay [9] it was -5.26 (inactive); in assay [10] it was -5.34; in [11], -1.26; in assay [12], 0.0434; in [13], -0.272. Besides, the z-score in assay [14] is 0.0375; in [15] it was -0.269; in assay [16], -1.36; in [17], -1.51 (inactive); in [18] it was 0.433; in assay [19], -0.314. Moreover, the z-score in assay [20] was -0.404 (inactive). In assay [2], this compound came in with a composite z-score of 0.233.
As for `O=C1O[C@@H](c2ccccc2)[C@@H](c2ccccc2)N2[C@@H](c3ccc(O)cc3)[C@]3(C(=O)Nc4ccc(C#CC5=CCCCC5)cc43)[C@@H](C(=O)O)[C@H]12`, the z-score was 4.17 (inactive) in assay [1]; -2.7 (inactive) in assay [3]; -2.38 (inactive) in assay [4]; -9.62 (active) in assay [5]; -3.16 (inactive) in [6]; 3.05 in assay [7]. The z-score in assay [8] is 0.896 (inactive); in assay [9], -2.76 (inactive); in assay [10], -1.01; in assay [11] it was 1.09; in assay [12] it was 0.369; in assay [13], 1.2. Also, the z-score is -0.294 in [14]; -0.412 in assay [15]; -0.956 in [16]; 0.619 (inactive) in assay [17]; -0.177 in assay [18]; 1.04 in [19]. Further, the z-score in [20] is 1.86 (inactive). The same compound displayed a composite z-score in assay [2] of 0.112.
For the compound `O=C1OCCC/C=C\[C@H]2OC34C=CCN(Cn5nnc6ccccc65)C(=O)[C@H]3N(CCCCCO)C(=O)[C@@H]4C12` (stereo not given in full), the z-score is 0.246 (inactive) in assay [1]; 2.6 (inactive) in [3]; 0.0767 (inactive) in assay [4]; -0.212 (inactive) in assay [5]; 0.479 (inactive) in [6]; -0.339 in [7]. Also, the z-score in [8] was 0.871 (inactive); in [9] it was -0.167 (inactive); in assay [10] it was 1.15; in [11], -0.452; in assay [12], 1.05; in [13], -1.02. The z-score in assay [14] was -0.496; in [15], 0.424; in assay [16], 0.19; in assay [17], 0.0884 (inactive); in assay [18], -0.212; in assay [19], 0.37. For the same compound, the z-score in assay [20] was 0.0684 (inactive). The composite z-score in assay [2] is 0.278.
Take `C=CC[C@@]1(C(=O)O)N=C(c2ccc(OCCCO)cc2)O[C@@H]1c1ccccc1N=[N+]=[N-]`: the z-score in assay [1] was 0.232 (inactive); in assay [3], 33.9 (active); in [4], 32.2 (active); in assay [5], 2.2 (inactive); in [6] it was 8.02 (active); in assay [7] it was -0.567. The z-score was -0.973 (inactive) in [8]; 1.14 (inactive) in assay [9]; 0.518 in assay [10]; 0.179 in assay [11]; -0.76 in assay [12]; 0.47 in assay [13]. For the same compound, the z-score was -0.756 in [14]; -0.577 in [15]; -1.95 in assay [16]; -0.366 (inactive) in assay [17]; -0.919 in assay [18]; -0.947 in [19]. For the same compound, the z-score in assay [20] is -0.514 (inactive). In assay [2], the composite z-score stood at 0.546.
Take `C[C@H]1NC(=O)[C@H](Cc2ccccc2)NC(=O)[C@@]23C(=O)N[C@@H](Cc4ccccc4)C2[C@H](C)[C@@]2(C)O[C@H]2C3/C=C/C/C=C\CNC1=O` (stereo not given in full): the z-score in [1] is 0.806 (inactive); in assay [3], 2.27 (inactive); in assay [4] it was 0.142 (inactive); in assay [5], -0.112 (inactive); in assay [6] it was 0.501 (inactive); in [7] it was 0.423. Further, the z-score in assay [8] was -0.287 (inactive); in assay [9], -1.42 (inactive); in [10], -0.197; in [11] it was 1.1; in assay [12], 0.827; in assay [13], 0.514. Moreover, the z-score was -0.0775 in assay [14]; -1.27 in assay [15]; 0.542 in assay [16]; 0.342 (inactive) in assay [17]; 0.0827 in assay [18]; 0.782 in assay [19]. The z-score in assay [20] is 0.229 (inactive). Also, the composite z-score in [2] is -0.193.
For the compound `COCCOC(=O)N1C(=O)[C@@]2(c3cc(C#CCCO)ccc31)[C@H](C(=O)NC[C@H](O)c1ccccc1)[C@H]1C(=O)O[C@H](c3ccccc3)[C@H](c3ccccc3)N1[C@@H]2c1ccc(O)cc1`, the z-score in [1] was 1.53 (inactive); in [3], 1.35 (inactive); in [4] it was 0.706 (inactive); in assay [5] it was -0.365 (inactive); in assay [6], 0.435 (inactive); in assay [7] it was 0.391. For the same compound, the z-score in assay [8] is 0.745 (inactive); in assay [9], 0.698 (inactive); in assay [10], 1.21; in assay [11], 0.292; in [12] it was 0.0669; in [13], 0.289. The z-score is 0.715 in [14]; 0.568 in assay [15]; 0.467 in assay [16]; -0.734 (inactive) in [17]; 0.571 in assay [18]; -0.446 in assay [19]. The z-score in [20] was 0.224 (inactive). Also, the composite z-score in [2] amounted to 0.0509.
As for `COc1ccc(C(=O)Nc2cccc(CN3C(=O)[C@]4(O[C@H](CC(=O)N5CCC[C@H]5CO)[C@@H]([Si](C)(C)c5ccc(OC)cc5)[C@@H]4C)c4ccccc43)c2)cc1`, the z-score is 0.0295 (inactive) in assay [1]; 4.29 (inactive) in assay [3]; 1.45 (inactive) in assay [4]; -0.546 (inactive) in [5]; 0.451 (inactive) in assay [6]; 1.97 in assay [7]. The z-score in assay [8] is 2.73 (inactive); in assay [9] it was 1.65 (inactive); in [10] it was 4.27; in [11], -0.806; in assay [12] it was 0.902; in [13], -3.13. Moreover, the z-score in [14] is -2.71; in [15], -4.33; in assay [16], -1.73; in assay [17], 0.248 (inactive); in [18], -1.1; in [19], -1.64. Besides, the z-score in [20] is -2.2 (inactive). Also, the composite z-score in [2] is -0.012.
